According to PubChem BioAssay AID540303 (National Center for Advancing Translational Sciences (NCATS), 2011):
In all, about 330,000 compounds went through this assay and about 1,000 (0.3%) were called active. About 3% were inconclusive and are not listed. The full list was thinned out, with actives kept by preference. Values without a mark were called inactive. Calls follow the shape of the dose curve; as a rule, active = well fitted inhibition curve with a large enough effect; inconclusive = small, poorly fitted or top-dose-only effect; inactive = no such curve, though single readings can be large or run the other way; tested in mouse RAW 264.7 cells.
% is scaled to controls: 0 for no effect and ±100 for the full control effect; potency is read from the fitted curve at half-maximal effect.

Test: qHTS for Inhibitors of Cell Surface uPA Generation; also: nearly all actives have a fitted effect of over 55% in size
Conditions: cell surface uPA generation assay; series mostly up to 38.3 µM; activity change, negative = inhibition: at the top concentration
From the text: The overall objective of this project is to perform a quantitative high throughput screen (qHTS) to identify novel compounds that inhibit the generation of cell surface urokinase activity. The urokinase plasminogen activator (uPA) is one of the two primary endogenous systems that mediate plasminogen activation into plasmin. Members of this system, including uPA and its receptor (uPAR), are overexpressed in several malignant tumors. This system plays a major role in adhesion, migration, invasion and metastasis of cancer cells. Small molecule inhibitors of the uPA system will serve as probes to understand the molecular mechanisms of the uPA cascade and better understanding the microenvironmental circumstances that facilitate the activation of plasminogen by uPA, and finally may provide novel candidate agents for anticancer drug therapy.
[…] […] Upon inhibition of the uPA activation cascade, the subsequent cell surface uPA activity-dependent translocation of LF into the cytoplasm is inhibited. ATP-Lite is used to measure intracellular ATP concentrations, which remain increased if LF entry into the cytoplasm is inhibited. This validation assay was performed using a small set of validation compounds.
NIH Chemical Genomics Center [NCGC]
NIH Molecular Libraries Probe Centers Network [MLPCN]
Assay Submitter (PI): Thomas Bugge, National Institute of Dental and Craniofacial Research, NIH
Cultured RAW 264.7 were dispensed into 1536-well clear bottom, white walled tissue culture plates at a density of 4000 cells/well and were incubated overnight (12-16 h) at 37 C in a 5% CO2 incubator. Serially diluted compounds in 23 nl DMSO were added to cells. […] Compound and reagent-treated plates were incubated for 24 h at 37 C in a 5% CO2 incubator. Perkin Elmer ATPlitetrade mark 1 step (3 ul) was then added to each well. Luminescence was detected using a Perkin Elmer ViewLuxtrade mark plate reader.
1.Dispensing RAW 264.7 cells into 1536-well, white walled tissue culture plates at a density of 4000 cells/well (4 uL).
2.Incubation at 37 C in a 5% CO2 incubator overnight.
3.Serially diluting compounds (1:5 serial dilution; 0.0024 uM to […] final concentration) in 23 nl DMSO.
5.Incubating the compound and reagent-treated plates for 24 hours at 37 C in a 5% CO2 incubator.
6.Adding ATP-Lite (3 ul).
7.Reading plates by ViewLux with an exposure length of 5 seconds.
In the case of CCOc1ccc(-c2cc(C)[n+](CCN(CC)CC)c(-c3ccc(OCC)cc3)c2)cc1, the Potency is reported as 3.55 µM (active).
For CC1C(=O)OC2CCN3CC=C(COC(=O)C(C)(O)C1(C)O)C23 (stereo not given), the “activity change, negative = inhibition” value was -1.98%.
With CC12CCC3C(CCC4CC(=O)CCC43C)C1CC(=NO)C2=O (stereo not given) the “activity change, negative = inhibition” value was -4.31%.
With Cc1cc(C)c2c(c1)NP(=S)(c1ccccc1)N2 (stereo not given) the “activity change, negative = inhibition” value was -3.79%.
For CC1CCCN1CCC(C(N)=O)(c1ccccc1)c1ccccc1 (stereo not given), the “activity change, negative = inhibition” value was 4.44%.
With CC1=CC(=Cc2sc3ccccc3[n+]2C)C=C(C)O1 the Potency was 5.01 µM (active).
With CC(=O)OC1C2(CC3N4C(=O)C5(CO)SSC4(CC31O)C(=O)N5C)OC(C)C(C)(C)C2=O (stereo not given) the “activity change, negative = inhibition” value was -9.77%.
In the case of C=C(C)C1(CCCC)C(=O)NC(=S)NC1=O, the “activity change, negative = inhibition” value is reported as 2.2%.
For CC1(c2cccc([N+](=O)[O-])c2)CC(C)(C)N(C(=O)c2ccccc2)c2ccccc21 (stereo not given), the “activity change, negative = inhibition” value was 52.7%.
With CCOC(=O)C1(c2ccccc2)CCN(CC(O)c2ccc(NC(C)=O)cc2)CC1 (stereo not given) the “activity change, negative = inhibition” value was -1.41%.
